From PubChem BioAssay (Tox21)
Results filed as inconclusive are left out. Calls of active or inactive are those of the source. Unless noted, calls come from the whole dose curve; as a rule, active = well fitted curve in the direction sought with a large enough effect in the repeat runs; inconclusive = weak or mixed curves; inactive = no such curve, though single readings can be large; an effect the other way counts as inactive or inconclusive.

Assays:
[1] = qHTS assay to identify aromatase inhibitors - cell viability counter screen (AID 743084);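 note: cells stimulated with testosterone during compound exposure; nearly all actives have a fitted effect of over 55% in size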
[2] = target: Aryl hydrocarbon receptor (Homo sapiens) (UniProt P35869); experiment: qHTS assay to identify small molecule that activate the aryl hydrocarbon receptor (AhR) signaling pathway (AID 743085);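 note: HG2L7.5c1 human HepG2 liver cells with stably integrated DRE-driven firefly reporter; series mostly up to about 70 µM; nearly all actives have a fitted effect of over 15% in size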
Chain of Aryl hydrocarbon receptor (Homo sapiens) (P35869 whole entry, looked up): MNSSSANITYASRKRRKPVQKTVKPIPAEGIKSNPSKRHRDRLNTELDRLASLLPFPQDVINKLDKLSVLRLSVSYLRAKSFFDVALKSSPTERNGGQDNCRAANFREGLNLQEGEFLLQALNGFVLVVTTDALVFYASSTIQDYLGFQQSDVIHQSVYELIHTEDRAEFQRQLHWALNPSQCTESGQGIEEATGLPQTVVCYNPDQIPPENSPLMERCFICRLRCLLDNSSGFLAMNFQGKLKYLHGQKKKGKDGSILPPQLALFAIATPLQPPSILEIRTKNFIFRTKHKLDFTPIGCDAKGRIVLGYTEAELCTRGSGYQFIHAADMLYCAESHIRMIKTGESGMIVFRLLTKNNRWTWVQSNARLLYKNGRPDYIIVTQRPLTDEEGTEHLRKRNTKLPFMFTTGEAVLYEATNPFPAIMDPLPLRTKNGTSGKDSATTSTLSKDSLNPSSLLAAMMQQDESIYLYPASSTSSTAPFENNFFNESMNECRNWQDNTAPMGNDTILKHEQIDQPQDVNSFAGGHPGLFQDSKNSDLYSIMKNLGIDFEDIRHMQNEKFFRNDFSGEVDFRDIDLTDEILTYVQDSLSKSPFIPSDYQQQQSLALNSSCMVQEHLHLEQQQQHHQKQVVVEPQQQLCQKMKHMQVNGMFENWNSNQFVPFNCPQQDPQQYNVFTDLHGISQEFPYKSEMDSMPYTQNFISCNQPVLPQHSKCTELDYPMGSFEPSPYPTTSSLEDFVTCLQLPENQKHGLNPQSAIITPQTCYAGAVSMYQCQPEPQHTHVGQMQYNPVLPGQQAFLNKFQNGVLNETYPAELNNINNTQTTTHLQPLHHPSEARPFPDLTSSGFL
Summary of the method: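 Measured in HG2L7.5c1 cells: CellTiter-Fluor signal (30 min incubation, 37C) for viability, then luciferase luminescence (30 min, room temperature). Compound contact time was 24 h at 37C, following a 5 h pre-incubation.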

[3] = qHTS assay to identify small molecule that activate the aryl hydrocarbon receptor (AhR) signaling pathway - cell viability counter screen (AID 743086);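 note: HepG2 liver cells carrying the AhR DRE luciferase reporter; series mostly up to about 70 µM; nearly all actives have a fitted effect of over 45% in size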
Summary of the method: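 HepG2-AhR-luc (HG2L7.5c1) cells, 4000/well, were preincubated 5 h at 37C, exposed to compound in qHTS format for 24 hr at 37C, then given CellTiter-Fluor for 30 min; viability was read as fluorescence in the reporter wells.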

[4] = target: Peroxisome proliferator-activated receptor gamma (Homo sapiens) (UniProt P37231); experiment: qHTS assay to identify small molecule agonists of the peroxisome proliferator-activated receptor gamma (PPARg) signaling pathway (AID 743094; active = well fitted activation curve with a large enough effect in the signal ratio in the repeat runs, not every such curve was filed as active; the % refers to the signal ratio)
Chain of Peroxisome proliferator-activated receptor gamma (Homo sapiens) (P37231 whole entry, looked up): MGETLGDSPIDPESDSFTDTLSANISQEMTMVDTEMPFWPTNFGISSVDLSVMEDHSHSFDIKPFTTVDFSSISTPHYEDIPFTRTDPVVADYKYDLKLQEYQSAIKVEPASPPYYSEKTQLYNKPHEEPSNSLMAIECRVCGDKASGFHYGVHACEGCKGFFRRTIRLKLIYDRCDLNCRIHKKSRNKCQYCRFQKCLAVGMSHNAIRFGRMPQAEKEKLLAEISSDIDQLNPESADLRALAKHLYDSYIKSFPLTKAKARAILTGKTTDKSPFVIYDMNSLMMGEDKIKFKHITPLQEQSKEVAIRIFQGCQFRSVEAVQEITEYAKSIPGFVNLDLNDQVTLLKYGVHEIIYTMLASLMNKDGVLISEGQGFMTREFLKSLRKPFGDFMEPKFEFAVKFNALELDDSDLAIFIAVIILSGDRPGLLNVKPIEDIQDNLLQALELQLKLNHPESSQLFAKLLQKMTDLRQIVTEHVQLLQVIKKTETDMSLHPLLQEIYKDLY
Summary of the method: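 HEK293H PPARg-bla cells, 5 h settle at 37C/5% CO2; compound (DMSO) 17 h, 37C; B/G FRET substrate 1 h RT; fluorescence intensity read-out. qHTS format.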

[5] = target: Peroxisome proliferator-activated receptor gamma (Homo sapiens) (UniProt P37231); experiment: qHTS assay to identify small molecule antagonists of the peroxisome proliferator-activated receptor gamma (PPARg) signaling pathway (AID 743191; calls by dose curve; note: series mostly up to about 63 µM; nearly all actives have a fitted effect of over 30% in size)
Summary of the method: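 GeneBLAzer PPARg UAS-bla HEK293H cells carrying a UAS-driven beta-lactamase reporter were plated at 3000 cells/well, preincubated 5 h at 37C, then given compound for 17 h at 37C; LiveBLAzer B/G FRET substrate was read after 1 h at room temperature.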

[6] = qHTS assay to identify small molecule antagonists of the peroxisome proliferator-activated receptor gamma (PPARg) signaling pathway - cell viability counter screen (AID 743194); note: nearly all actives have a fitted effect of over 55% in size
Summary of the method: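 PPARg-UAS-bla HEK293H cells were plated, rested 5 h at 37 C, then treated with compounds plus rosiglitazone (50 nM final) for 17 h at 37 C; viability was then read by CellTiter-Glo luminescence after 30 min at room temperature.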

[7] = qHTS assay for small molecule agonists of the antioxidant response element (ARE) signaling pathway (AID 743202; active = well fitted activation curve with a large enough effect in the signal ratio in the repeat runs, not every such curve was filed as active; the % refers to the signal ratio)
Summary of the method: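 Following a 16 h, 37 C exposure of reporter HepG2 cells (ARE-driven beta-lactamase, 2,000 cells/well) to compounds, FRET substrate was applied for 2 h at room temperature and fluorescence intensity recorded.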

[8] = qHTS assay for small molecule agonists of the antioxidant response element (ARE) signaling pathway - cell viability counter screen (AID 743203; calls by dose curve; note: nearly all actives have a fitted effect of over 55% in size)
Summary of the method: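 Luminescence read-out (CellTiter-Glo, 30 min at room temperature) measured cell viability in the same wells as the ARE beta-lactamase reporter. HepG2 ARE-bla cells were treated with compounds for 16 hrs at 37C/5% CO2.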

[9] = qHTS assay for small molecule activators of the heat shock response signaling pathway - cell viability counter screen (AID 743209); note: nearly all actives have a fitted effect of over 50% in size
Summary of the method: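 HSE-bla HeLa; 1500 cells/well; overnight 37 C, 5% CO2; compound 5 h 37 C; LiveBLAzer B/G substrate 2.5 h RT; CellTiter-Glo 30 min RT; luminescence.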

[10] = qHTS assay for small molecule activators of the heat shock response signaling pathway (AID 743210; active = well fitted activation curve with a large enough effect in the signal ratio in the repeat runs, with a control signal flat, not every such curve was filed as active; the % refers to the signal ratio; note: series mostly up to about 63 µM)
Summary of the method: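 Heat shock element–beta-lactamase HeLa reporter cells; qHTS with compounds for 5 h at 37 C; detection by FRET substrate fluorescence after 2.5 h at RT.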

[11] = qHTS assay to identify small molecule agonists of the peroxisome proliferator-activated receptor delta (PPARd) signaling pathway - cell viability counter screen (AID 743211); note: nearly all actives have a fitted effect of over 55% in size
Summary of the method: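 Following 5 h plating at 37 C and 5% CO2, PPARd UAS-bla HEK293H cells took up test compounds for 17 h. Viability was quantified by luminescence 30 min after CellTiter-Glo addition at room temperature.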

[12] = target: Peroxisome proliferator-activated receptor delta (Homo sapiens) (UniProt Q03181); experiment: qHTS assay to identify small molecule agonists of the peroxisome proliferator-activated receptor delta (PPARd) signaling pathway (AID 743212; calls by dose curve)
Chain of Peroxisome proliferator-activated receptor delta (Homo sapiens) (Q03181 whole entry, looked up): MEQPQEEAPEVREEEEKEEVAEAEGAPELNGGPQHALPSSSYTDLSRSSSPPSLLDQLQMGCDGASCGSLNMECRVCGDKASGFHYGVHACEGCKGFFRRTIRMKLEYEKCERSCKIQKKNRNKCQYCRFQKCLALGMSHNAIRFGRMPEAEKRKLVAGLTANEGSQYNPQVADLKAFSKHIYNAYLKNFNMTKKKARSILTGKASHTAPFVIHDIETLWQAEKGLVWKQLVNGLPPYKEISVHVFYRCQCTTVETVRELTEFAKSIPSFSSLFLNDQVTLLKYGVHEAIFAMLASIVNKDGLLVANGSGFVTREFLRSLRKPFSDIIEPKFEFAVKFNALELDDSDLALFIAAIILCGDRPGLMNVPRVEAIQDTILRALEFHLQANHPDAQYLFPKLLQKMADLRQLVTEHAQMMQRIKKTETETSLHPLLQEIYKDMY
Summary of the method: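 Beta-lactamase reporter read by fluorescence (LiveBLAzer B/G FRET, 2 h, room temperature). Test agents, in DMSO, incubated at 37 C with PPARd-bla HEK293H cells.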

[13] = qHTS assay to identify small molecule antagonists of the peroxisome proliferator-activated receptor delta (PPARd) signaling pathway - cell viability counter screen (AID 743213); note: nearly all actives have a fitted effect of over 50% in size
Summary of the method: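 PPARd-bla HEK293H cells were treated with compounds plus agonist L165041 (300 nM final) for 17 h at 37 C. Viability was then read in the same wells by CellTiter-Glo luminescence after 30 min at room temperature.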

[14] = target: Peroxisome proliferator-activated receptor delta (Homo sapiens) (UniProt Q03181); experiment: qHTS assay to identify small molecule antagonists of the peroxisome proliferator-activated receptor delta (PPARd) signaling pathway (AID 743215; active = well fitted inhibition curve with a large enough effect in the signal ratio in the repeat runs, not every such curve was filed as active; the % refers to the signal ratio;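 note: cells stimulated with agonist L165041 at 300 nM final during compound exposure; series mostly up to about 62 µM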)
Summary of the method: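 HEK293H GeneBLAzer PPARd UAS-bla reporter cells; cpd + L165041 300 nM final, 17 h 37 C; LiveBLAzer B/G FRET substrate 2 h RT; fluorescence intensity read-out. Antagonist mode.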

[15] = target: Bile acid receptor (Homo sapiens) (UniProt Q96RI1); experiment: qHTS assay to identify small molecule antagonists of the farnesoid-X-receptor (FXR) signaling pathway (AID 743217; active = well fitted inhibition curve with a large enough effect in the signal ratio in the repeat runs, not every such curve was filed as active; the % refers to the signal ratio)
Chain of Bile acid receptor (Homo sapiens) (Q96RI1 whole entry, looked up): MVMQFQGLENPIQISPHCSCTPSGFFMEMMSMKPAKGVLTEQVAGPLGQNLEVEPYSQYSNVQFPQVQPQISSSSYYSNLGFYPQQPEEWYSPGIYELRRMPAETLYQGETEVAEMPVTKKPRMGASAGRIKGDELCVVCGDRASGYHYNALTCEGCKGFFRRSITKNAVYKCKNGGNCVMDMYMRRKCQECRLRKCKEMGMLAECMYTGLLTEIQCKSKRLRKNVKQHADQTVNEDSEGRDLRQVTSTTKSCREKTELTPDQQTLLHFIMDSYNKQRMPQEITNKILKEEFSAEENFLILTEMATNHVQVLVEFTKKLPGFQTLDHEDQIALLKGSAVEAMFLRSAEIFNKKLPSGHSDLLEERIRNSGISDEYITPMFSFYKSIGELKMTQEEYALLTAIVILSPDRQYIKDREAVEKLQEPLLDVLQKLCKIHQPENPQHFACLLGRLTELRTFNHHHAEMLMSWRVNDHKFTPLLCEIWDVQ
Summary of the method: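 Read-out: beta-lactamase FRET fluorescence (LiveBLAzer B/G substrate, 2 h, room temperature) in GeneBLAzer FXR-UAS-bla HEK 293T cells. Compounds were co-dosed with 50 uM chenodeoxycholic acid (final) and incubated 16 h at 37 °C.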

[16] = qHTS assay to identify small molecule agonists of the farnesoid-X-receptor (FXR) signaling pathway - cell viability counter screen (AID 743218); note: nearly all actives have a fitted effect of over 45% in size
Summary of the method: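 Luminescence from CellTiter-Glo, read after 30 min at RT, reports viability of GeneBLAzer FXR-UAS-bla HEK 293T cells treated 16 h with compounds in the wells used for the beta-lactamase reporter.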

[17] = target: Bile acid receptor (Homo sapiens) (UniProt Q96RI1); experiment: qHTS assay to identify small molecule agonists of the farnesoid-X-receptor (FXR) signaling pathway (AID 743220; active = well fitted activation curve with a large enough effect in the signal ratio in the repeat runs, not every such curve was filed as active; the % refers to the signal ratio)
Summary of the method: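 FXR-UAS-bla HEK 293T cells carrying a UAS-driven beta-lactamase reporter were plated for 5 h at 37C/5% CO2, then exposed to DMSO-dissolved Tox21 10K compounds for 16 h at 37C. A LiveBLAzer B/G FRET substrate was loaded for 2 h at room temperature before fluorescence reading.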

[18] = qHTS assay to identify small molecule antagonists of the farnesoid-X-receptor (FXR) signaling pathway - cell viability counter screen (AID 743221; active = well fitted cell-killing curve with a large enough effect in the repeat runs, not every such curve was filed as active; note: nearly all actives have a fitted effect of over 50% in size)
Summary of the method: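 Compound effects on cell number were measured as CellTiter-Glo luminescence in HEK 293T cells expressing FXR-UAS-bla, after 16 h at 37 C with 50 uM CDCA (final).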

[19] = target: Vitamin D3 receptor (Homo sapiens) (UniProt P11473); experiment: qHTS assay to identify small molecule agonists of the vitamin D receptor (VDR) signaling pathway (AID 743222; calls by dose curve)
Chain of Vitamin D3 receptor (Homo sapiens) (P11473 whole entry, looked up): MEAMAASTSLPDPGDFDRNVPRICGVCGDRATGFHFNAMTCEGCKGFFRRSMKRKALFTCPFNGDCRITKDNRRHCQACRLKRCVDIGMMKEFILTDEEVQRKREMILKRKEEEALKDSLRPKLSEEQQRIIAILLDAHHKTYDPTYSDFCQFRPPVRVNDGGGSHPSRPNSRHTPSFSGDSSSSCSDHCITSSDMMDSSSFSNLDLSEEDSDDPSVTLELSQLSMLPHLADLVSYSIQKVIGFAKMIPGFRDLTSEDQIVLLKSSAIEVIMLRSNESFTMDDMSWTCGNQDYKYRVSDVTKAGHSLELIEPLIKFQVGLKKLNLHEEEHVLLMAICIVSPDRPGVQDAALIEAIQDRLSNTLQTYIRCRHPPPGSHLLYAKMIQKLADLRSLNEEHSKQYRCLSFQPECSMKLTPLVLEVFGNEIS
Summary of the method: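 Beta-lactamase reporter readout (LiveBLAzer B/G FRET, 2 h RT) in VDR-bla cells after 16 h compound treatment at 37C, 5% CO2; cells pre-incubated 4 h before pin transfer of DMSO solutions.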

[20] = target: Vitamin D3 receptor (Homo sapiens) (UniProt P11473); experiment: qHTS assay to identify small molecule antagonists of the vitamin D receptor (VDR) signaling pathway (AID 743223; active = well fitted inhibition curve with a large enough effect in the signal ratio in the repeat runs, not every such curve was filed as active; the % refers to the signal ratio)
Summary of the method: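 Beta-lactamase activity in VDR-bla cells is measured by FRET substrate fluorescence (2 h, room temperature) after cells spend 16 h at 37C with test compound and 3 nM final 1alpha,25-dihydroxyvitamin D3.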

Measured: Potency

Cc1cc(C)nc(NS(=O)(=O)c2ccc(N)cc2)n1
not listed: [19] | [20]
inactive: all other assays above

CCCCNC(=O)NS(=O)(=O)c1ccc(C)cc1
inactive: all assays above

CN(C)CCOC(C)(c1ccccc1)c1ccccn1 (stereo not given)
inactive: all assays above

CCCCC1(COC(=O)CCC(=O)O)C(=O)N(c2ccccc2)N(c2ccccc2)C1=O
not listed: [15] | [17]
inactive: all other assays above

CCCc1cc(=O)[nH]c(=S)[nH]1
not listed: [15] | [17] | [19] | [20]
inactive: all other assays above

CC(=O)C(=O)O
not listed: [15] | [17]
inactive: all other assays above

O=c1[nH]cc(F)c(=O)[nH]1
inactive: all assays above
